Screening results: PubChem BioAssay, National Center for Advancing Translational Sciences (NCATS)
VACV mCherry inh = qHTS for Stage-Specific Inhibitors of Vaccinia Orthopoxvirus: mCherry Reporter Primary qHTS. Vaccinia virus mCherry reporter infection, fluorescence. Potency, µM (top dose mostly 36.5 µM), hits mostly inhibitors. 310,000 tested, 0.63% active; calls by dose curve; tested in A549 cells; note: nearly all actives have a fitted effect of over 35% in size
NS1 inh = qHTS Assay for Inhibitors of Influenza NS1 Protein Function; AID 2326, 2010; 270,000 tested, 0.4% active; Potency, µM (doses to about 46.1 µM); calls by dose curve; note: actives are rising curves; nearly all actives have a fitted effect of over 50% in size
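Growth recovery, yeast-based: influenza A NS1 expressed in S. cerevisiae causes slow growth, and suppressors are detected by OD600. The parent strain without NS1 is used as positive control.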
Pf growth 96h = Primary qHTS for delayed death inhibitors of the malarial parasite plastid, 96 hour incubation | Potency, µM (doses to about 28.7 µM), usual class: inhibitors | 320,000 tested, 6.9% active | P. falciparum luciferase reporter growth, 96 h
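Readout is luminescence from an integrated firefly luciferase in P. falciparum. Red cells, 2% hematocrit and 0.05% parasitemia final, were cultured with compound through two parasite generations (96 hours) at 37 C, 5% CO2.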
Pf growth 48h = Primary qHTS for delayed death inhibitors of the malarial parasite plastid, 48 hour incubation. P. falciparum luciferase growth in erythrocytes, 48 h. Potency, µM (highest dose often 28.7 µM), hits mostly inhibitors. 310,000 tested, 5.9% active
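Luciferase-expressing P. falciparum in infected erythrocytes (2% hematocrit, 0.1% parasitemia final) in RPMI 1640/0.5% Albumax were exposed to compound for 48 hours at 37 C, 5% CO2; growth read as luminescence.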
HCV inh = qHTS Assay for Inhibitors of Hepatitis C Virus (HCV); Potency, µM (highest dose often 41.8 µM), most hits filed as inhibitors; 340,000 tested, 3.4% active; Huh7.5.1 HCVcc-Cre infection, luciferase reporter, 44 h; AID 651820, 2012
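Cells seeded at 1,000/well and cultured 4 h, then compounds added followed by HCVcc-Cre virus (~0.5 moi). After 44 h further culture, luciferase substrate was added, plates held 15 min at room temperature, and luminescence read for 15 sec.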
Vaccinia Venus = qHTS for Stage-Specific Inhibitors of Vaccinia Orthopoxvirus: Venus Reporter Primary qHTS. 330,000 tested, 0.46% active. Vaccinia virus Venus reporter expression, fluorescence. AID 720580, 2013. Potency, µM (top dose mostly 36.5 µM), actives largely listed as inhibitors; calls by dose curve; tested in A549 cells; note: nearly all actives have a fitted effect of over 30% in size
A number is an active result; i = inactive; ? = inconclusive; nt = no result shown; ! = not confirmed by another sample; [ ] = dose if it differs, or a comment. An excerpt weighted towards active compounds, which were near 11% of everything screened. Unless noted, calls come from the whole dose curve; as a rule, active = well fitted inhibition curve with a large enough effect; inconclusive = small, poorly fitted or top-dose-only effect, or another doubt; inactive = no such curve, though single readings can be large or run the other way.

SMILES | VACV mCherry inh | NS1 inh | Pf growth 96h | Pf growth 48h | HCV inh | Vaccinia Venus
O=C(NCC1CC1)Nc1cccc(Cl)c1 | nt | i | i | i | i | nt
COc1ccc(S(=O)(=O)N2CCC3(CC2)OCCN3S(=O)(=O)c2ccc(OC)cc2)cc1 | i | nt | 9.3µM | ? | i | i
Cc1ccc(N2C(=O)CS(=O)(=O)C23C(=O)N(Cc2cccc(F)c2)c2ccccc23)cc1Cl (configuration not stated) | i | nt | nt | nt | nt | i
CC(=O)c1cnc2nc(SCc3ccc(C)cc3)nn2c1C | i | i | 13.1µM | i | i | i
Cc1nc(NC2=NCN(Cc3ccco3)CN2)nc2ccccc12 | nt | i | 1.85µM | i | nt | nt
CCC(C)Nc1cc(C)nc2ncnn12 (configuration not stated) | nt | i | i | i | i | nt
CCOC(=O)c1c(C)n(-c2ccc(C)cc2)c2ccc(OCC(O)CN3CCN(C)CC3)cc12 (configuration not stated) | i | nt | i | 9.3µM | ? | ?
CCOC(=O)c1ccc(Nc2c(-c3ccc(O)c(OC)c3)nc3nc[nH]n23)cc1 | i | nt | nt | nt | nt | i
COC(=O)c1[nH]c2cc(OC)ccc2c1NC(=O)CCN1CCCC(C)(C)C1 | nt | i | 1.7µM | i | ? | nt
CC1=C(C(=O)Nc2ccccc2)C(c2ccncc2)n2nnnc2N1 (configuration not stated) | nt | i | 0.928µM | i | i | nt
CCN(CC)CCNC(=O)C1c2ccccc2Oc2ccccc21 | nt | i | i | i | i | nt
COC(=O)[C@@H](N)Cc1ccc(O)c(O)c1 | i | i | 9.53µM! | ? | ? | i
COc1cc2c(cc1OC)CN(Cc1cc(=O)oc3cc(C)c(C)cc13)CC2 | i | i | ? | ? | i | i
COc1ccc(NC(=O)CN2CCCCC2)c([N+](=O)[O-])c1 | i | i | i | i | i | i
CN1CCc2nc3sc(C#N)c(N)c3c(-c3cccs3)c2C1 | nt | i | nt | 13.1µM | ? | nt
O=C(Nc1ccc(CN2CCOCC2)cc1)c1cc2ccccc2oc1=O | nt | i | nt | nt | nt | nt
Cc1cc(C)cc(C(=O)n2cnnc2N)c1 | i | i | nt | i | i | i
CSc1ccc(CCNC(=O)c2cccc3c2C(=O)N(C2CCCCC2)C3)cc1 | nt | i | 10µM | ? | 11µM | nt
CC(C)NS(=O)(=O)c1ccc2c(c1)NCC2 | i | i | i | i | i | i
CC(N)=Nc1ccc([N+](=O)[O-])cc1 | i | i | i | i | i | i
COC(=O)c1ccc(S(=O)(=O)N2C3CCC2CC(NC(=O)C2CC2)C3)cc1 (configuration not stated) | i | i | ? | i | i | i
COC(=O)c1sc(N)c(C(=O)OC)c1CSc1nnnn1C | nt | i | 9.3µM | 10µM | i | i
COCC(C)n1c(SCC(=O)c2cc(C)n(C)c2C)nc2ccccc2c1=O (configuration not stated) | i | nt | ? | 13µM | ? | i
COc1cccc(CN2CC(C(=O)NC3(c4ccccc4)CC3)CCC2=O)c1 (configuration not stated) | i | i | i | i | i | i
NC(=O)c1ccccc1OCc1cccc2ccccc12 | i | i | i | i | ? | i
SMILES | VACV mCherry inh | NS1 inh | Pf growth 96h | Pf growth 48h | HCV inh | Vaccinia Venus
COc1cc(C(C)=O)ccc1OCC(O)CNCC(O)c1ccccc1 (configuration not stated) | nt | i | i | nt | i | nt
O=c1[nH]c(C2CCCN(S(=O)(=O)Cc3ccccc3)C2)nc2c1nnn2Cc1cccc(Cl)c1 (configuration not stated) | i | i | i | 12µM | i | i
CC(=O)Nc1cccc(NC(=O)Nc2ccc(F)cc2F)c1 | i | nt | i | i | i | i
C=C[C@]1(C)C=C2CCC3[C@](C)(CCC[C@@]3(C)C(=O)O)C2CC1 (some centres not stated) | i | nt | i | i | 2.2µM | i
CC(C)[C@@]1(c2ccccc2)ON(c2ccccc2C(F)(F)F)C1=O | nt | nt | ? | 1.7µM | i | nt
Cn1c(SCc2ccc(Br)cc2)nnc1-c1cccs1 | nt | i | ? | ? | ? | nt
CNC(=S)N1N=C(c2ccc(C)cc2)CC1c1ccc(N(C)C)cc1 (configuration not stated) | i | nt | ? | ? | i | i
Fc1ccc(F)c(NC(=S)NCCc2ccccc2)c1 | i | nt | i | i | i | i
COC(=O)c1cc(CSc2nnc(-c3ccccc3)c(-c3ccccc3)n2)oc1C | nt | i | ? | i | 25µM | i
O=C(Nc1ncc(Br)s1)C(Cc1ccccc1)n1cccc1 (configuration not stated) | i | i | ? | nt | i | i
CN(C)CCCNC(=O)C(=O)Nc1ccc2c(c1)N(S(=O)(=O)c1cccs1)CCC2 | i | nt | ? | 9.3µM | 8.9µM | i
CCCNC(=O)C(=O)Nc1ccc2c(c1)N(S(=O)(=O)c1cccs1)CCC2 | i | nt | i | i | ? | i
CCOC(=O)c1sc2nc(N3CCOCC3)c3c(c2c1N)CCC3 | nt | i | ? | ? | ? | nt
O=S(=O)(c1ccccc1)c1nc(-c2ccc(F)cc2)oc1N1CCCCCC1 | i | nt | nt | nt | nt | i
CCCCCCCn1ccc(=N)cc1 | nt | i | nt | 0.93µM | 0.56µM | ?
COc1ccc(-c2nnc(SCC(=O)N3CCCC3)o2)c(OC)c1 | i | i | i | i | i | i
N#C/C(=C\c1cccs1)C(=O)NCc1cccnc1 | nt | i | i | i | i | nt
O=C(CN1CCC(NC(=O)c2cccc(F)c2)CC1)Nc1ccc(Br)cc1 | i | i | ? | i | 10µM | i
Cc1cccc(C(CC(=O)NCc2ccco2)c2ccccc2)c1O (configuration not stated) | nt | i | ? | i | i | nt
COC(=O)c1ccc(-c2ccc(CNCC(O)c3ccccc3)o2)cc1 (configuration not stated) | i | i | 12µM | 2.6µM | i | i
C=CCN(c1ccccc1)S(=O)(=O)c1cccc(C(=O)NC2CCN(Cc3ccccc3)CC2)c1 | ? | nt | 12µM | 10µM | 14µM | ?
Cc1ccc(Cn2nnc3c(=O)[nH]c(C4CCN(S(=O)(=O)Cc5ccccc5)CC4)nc32)cc1 | ? | i | i | ? | ? | ?
Cc1ccccc1-n1c(=O)/c(=C\c2ccco2)s/c1=C(/C#N)C(=O)Nc1ccccc1 | nt | i | i | 1.5µM | i | nt
Cc1ccccc1NS(=O)(=O)c1ccc(C(=O)N2CCCC2)cc1 | i | nt | i | i | i | i
C=CCNC(=S)N1CCN(c2cc3c(cc2F)c(=O)c(C(=O)O)cn3CC)CC1 | i | i | 2.3µM | ? | i | i
CCN(CC)CCCNC(=O)C1CCN(c2ncnc3c2sc2cccc(F)c23)CC1 | nt | i | 1.9µM | ? | ? | nt
Cc1ccc(NC(=O)c2ccoc2C)cc1C | i | i | i | i | i | i
COC(=O)c1ccc2c(=O)n(CCCN3CCCC3=O)c(=S)[nH]c2c1 | i | i | i | 12µM | ? | i
COc1ccc2cc(C(=O)C3CCCN(C(=O)C4=NN(C)C(=O)CC4)C3)ccc2c1 (configuration not stated) | nt | i | 5.22µM | i | i | nt
NS(=O)(=O)c1ccc(CNC(=O)/C=C/c2ccccc2)cc1 | i | i | i | i | i | i
